Among the data in ChEMBL document CHEMBL3988442, “University of Dundee, Small-Polar-MMV Screening Library” (2021) are Percent Effect values, retold here.

This assay addresses AMP-activated protein kinase, AMPK (Homo sapiens) (UniProt P54646+O43741+P54619+Q9UGJ0+Q9Y478+Q13131+Q9UGI9). Description: AMP-dependent Kinase enzyme assay. An in vitro enzyme assay that detects ADP turnover that is directly proportional to AMPK activity. This uses naive AMPK that is activated during the assay with MK-8722. Details: scale not given: direction of the effect not stated beside the values. Type of assay: functional. The following applies: 30 µM.
Regarding `Cc1nonc1CC(=O)N1C[C@@H]2CC[C@H](C1)N(Cc1ccccc1)C2=O`, the Percent Effect was -1.13%.

`CCOCC(O)CN1CCN(C(=O)CC(C)C)CC1` (stereo not given): the Percent Effect was -2.25%. In the case of `Cc1cnc(C(=O)N2CCCN(Cc3csc(C)n3)CC2)cn1`, the Percent Effect was -7.71%. As to `CN1CCCC1CNC(=O)c1nnn(-c2ccc(F)cc2)c1C1CC1` (stereo not given), the Percent Effect was determined as 1.3%. The value for `CN(Cc1cn2c(n1)CN(C(=O)CC1CC1)CC2)Cc1ccco1` was 8.42%; that for `Cc1cccc(Cn2ccc(NS(C)(=O)=O)n2)c1` was -2.37%; that for `COc1cccc(COCC(=O)N2CCCC(N3CCCC3)CC2)c1` (stereo not given) was 4.62%. The value for `OCCOCCN1CCCC1c1nc2cc(F)ccc2[nH]1` (stereo not given) was -1.73%; that for `Cc1cnn(CC(C)NCc2nc(-c3cccnc3)no2)c1` (stereo not given) was -14%.

For `Cc1cc(C(=O)NCc2ccnc(N(C)C)c2)c(C)o1`, the Percent Effect was -3.99%. As to `O=C(NCCn1ccnc1)c1cccc(F)c1`, the Percent Effect is -6.48%. Regarding `COc1ccccc1S(=O)(=O)Nc1ccc2c(C(=O)O)c[nH]c2c1`, the Percent Effect was -64.6%. Consider `O=C(Cc1cccc(Cl)c1)N[C@@H]1CCNC[C@H]1O`, for which the Percent Effect is -5.86%. Consider `CC(=O)N(C)c1nc(CN2CCOC(Cn3cccn3)C2)cs1` (stereo not given), for which the Percent Effect was -1.27%. Turning to `N#CC1(C(=O)N2CCN(Cc3ccon3)CC2)CCC1`, the Percent Effect worked out at 1.56%. Turning to `COc1ccc(CN2CCCC(Nc3cccc(F)c3)C2)cc1O` (stereo not given), the Percent Effect was -3.77%.

For `Cc1cccc(-n2cc(C(=O)N3CCn4c(C)nnc4C3)nn2)c1`, the Percent Effect stood at 2.62%. The value for `COc1ccnc(N2CCN(C(=O)c3csc(C4CC4)n3)CC2)n1` was 2.76%; that for `CCNC(=O)[C@@H]1C[C@H](NC(=O)c2cncnc2C)CN1CCCSC` was -7.63%; that for `CCc1nc(CN2CCN(c3ncnc4cc(F)ccc34)CC2)no1` was -0.509%. The value for `O=C(c1cccc(Cn2ccnc2)c1)N1CCCC(n2ccnc2)C1` (stereo not given) was -8.78%; that for `O=C(COc1ccc(C(F)(F)F)cc1)NS(=O)(=O)c1cccnc1` was 4.15%.

For the molecule `NS(=O)(=O)N1CCc2ccc(NC(=O)Cc3ccc(F)cc3)cc21`, the Percent Effect was -2.62%.

`Cc1ccc(CC2CCCN2CC(=O)NCc2cccnc2)cc1` (stereo not given): the Percent Effect is 5.21%. The value for `CN(C)CC1CSCCCN1C(=O)Nc1ccc(C(C)(C)C)cc1` (stereo not given) was 3.67%; that for `CC(CNC(=O)c1ccc(Cl)cc1I)N1CCCC1` (stereo not given) was -6.38%.

Take `Cc1ncsc1C(=O)N(C)Cc1cccc(Cl)c1`: the Percent Effect is -2.9%.

Turning to `COc1ccc(C2C3=C(COC3=O)Nc3[nH]nc(C)c32)cc1OC` (stereo not given), the Percent Effect worked out at 9.48%. The value for `COCCN1CCc2cc(C(=O)N(C)C)c(NC(C)C)nc2CC1` was -3.33%. Turning to `CCCC(=O)N1CCC(O)(Cn2c(CC)nc3ccccc3c2=O)CC1`, the Percent Effect is 21.5%. The value for `CCc1nnsc1C(=O)NC1CCN(c2ccccn2)CC1` was 1.62%; that for `Cc1ccc(CN2CC(C(=O)Nc3ccccc3)C3(CCOCC3)C2)s1` (stereo not given) was -1.41%; that for `COc1cccc(CC2CN(C3CCN(C(C)=O)CC3)CCO2)c1` (stereo not given) was 2.17%. For the molecule `CCOCCCC(=O)NCCC(=O)N1CCN(c2ccccn2)CC1`, the Percent Effect amounted to 4.17%.

Consider `Cc1nc(CN2CCc3cncnc3C2)oc1C`, for which the Percent Effect was -102%. As to `Cc1csc(N2CCN(C(=O)Cc3ccsc3)CC2)n1`, the Percent Effect was -0.587%.

In the case of `COc1ncccc1C(=O)N1CCN(C(=O)Cc2ccccn2)CC1`, the Percent Effect is -6.89%. In the case of `Cc1cc(-c2nnc(SCC(=O)O)n2C(C)c2ccccc2)nn1C` (stereo not given), the Percent Effect is -0.551%. The value for `Cc1ccccc1CSCCn1nc2ccccn2c1=O` was 7.92%; that for `Fc1cccc(-n2ccc(CN3CCCCC3Cn3cncn3)n2)c1` (stereo not given) was 0.842%.
